From article PMC12670160, “A drug-repurposing screen of FDA- and EMA-approved drugs identifies two NF-κB inhibitors active against eumycetoma” (Journal of Antimicrobial Chemotherapy, 2025) come the findings set out here.

Structures can show the parent of a compound that is named as a salt. Out of some 5,300 compounds screened, about 130 (2.5%) showed an effect of 50% or more. The list comes from a sample in which strong results are over-represented; it also holds similar structures and randomly drawn compounds. Peptide text beside a SMILES is read from it.

This assay relates to M. mycetomatis strain mm55. Conditions: primary screen, metabolic activity vs growth control; 96 h, 2 µM; inhibitor.
`COc1cc2c(Nc3ccc(Br)cc3F)ncnc2cc1OCC1CCN(C)CC1` [ONC0004515, vandetanib zd6474]: the “% viability” value came to 76.73%. On to `N#CC(c1ccccc1)(c1ccccc1)c1ccccc1Cl` [ONC0000177, tram39], for which the “% viability” value came out at 89.73%. In the case of `COc1ccc(CCCOC(Cn2ccnc2)c2ccc(OC)cc2)cc1` (stereo not drawn) [ONC0000065, skf96365] it was 143.6%; in that of `CC(C)NC(=O)COc1cccc(-c2nc(Nc3ccc4[nH]ncc4c3)c3ccccc3n2)c1` [ONC0001882, slx2119], 46.69%; in that of `C[S+]([O-])c1ccc(-c2nc(-c3ccncc3)c(-c3ccc(F)cc3)[nH]2)cc1` (stereo not drawn) [ONC0000881, sb203580], 87.12%. In the case of `CNCCc1c[nH]cn1` [ONC0002580, nalphamethylhistaminedihydrochloride] it was 77.02%; in that of `CC(=O)Nc1ccc(C(=O)NC(C)(C)C)cc1` [ONC0002880], 98.46%. The result for `Cc1ccc2c(c1CCC(=O)O)CC[C@@H](NS(=O)(=O)c1ccc(Cl)cc1)C2` [ONC0001303, terutroban] reads 45.19%; that for `C/C=C/C1=C(C(=O)O)N2C(=O)[C@@H](NC(=O)[C@H](N)c3ccc(O)cc3)[C@H]2SC1` [ONC0004213, cefprozil], 75.17%. On to `NC(=O)c1cc[n+](CC2=C(C(=O)O)N3C(=O)[C@@H](NC(=O)Cc4cccs4)[C@H]3SC2)cc1` [ONC0005624, cefalonium], for which the “% viability” value came to 95.75%. Turning to `CN1CCN2c3c(cccc31)[C@@H]1CN(CCCC(=O)c3ccc(F)cc3)CC[C@@H]12` [ONC0001244, lumateperone tosylate], the “% viability” value is on record as 56.09%.

In the case of `CC/C=C\C/C=C\C/C=C/C/C=C\C/C=C\C/C=C\CCC(=O)OCC` [ONC0002811], the “% viability” value was found to be 151.6%. In the case of `C/C(=C\c1csc(C)n1)[C@H]1C[C@@H]2O[C@]2(C)CCC[C@H](C)[C@H](O)[C@@H](C)C(=O)C(C)(C)[C@H](O)CC(=O)O1` [ONC0004615, patupilone epo906 epothilone b] it was 75.3%; in that of `[N-]=[N+]=N[C@]1(CO)O[C@@H](n2ccc(N)nc2=O)[C@H](O)[C@@H]1O` [ONC0001768, r1479], 81.29%; in that of `Nc1ccc(C(=O)O)c(O)c1` [ONC0003334, aminosalicylate sodium], 35.29%. For the molecule `CC(C)C[C@@H](N)C(=O)N[C@H]1C(=O)N[C@@H](CC(N)=O)C(=O)N[C@H]2C(=O)N[C@H]3C(=O)N[C@H](C(=O)N[C@H](C(=O)O)c4cc(O)cc(O)c4-c4cc3ccc4O)[C@H](O)c3ccc(c(Cl)c3)Oc3cc2cc(c3O[C@@H]2O[C@H](CO)[C@@H](O)[C@H](O)[C@H]2O[C@H]2C[C@](C)(N)[C@H](O)[C@H](C)O2)Oc2ccc(cc2Cl)[C@H]1O` [ONC0002123, norvancomycin hydrochloride], the “% viability” value was found to be 86.02%. As for `CN1CCC2=C(C1)C(c1ccccc1)c1ccccc12` (stereo not drawn) [ONC0001922, phenindamine], the “% viability” value is 47.96%. `C[C@@H]1CCCN1CCc1cc2cc(-c3ccc(C#N)cc3)ccc2o1` [ONC0003444, abt 239 tartrate]: the “% viability” value was determined as 49.56%.

Regarding `O=C(Nc1c[nH]nc1-c1nc2cc(CN3CCOCC3)ccc2[nH]1)NC1CC1` [ONC0004692, at9283], the “% viability” value was 87.23%. The result for `N#Cc1ccc(Cn2cncc2CN2CCN(c3cccc(Cl)c3)C(=O)C2)cc1` [ONC0000972, l778123 hydrochloride] reads 78.78%; that for `CC(C)(N)CC12CC3CC(CC(C3)C1)C2` [ONC0004056, somantadine], 120.7%; that for `N[C@@H](CC(=O)O)C(=O)O` [ONC0005584, lasparticacid], 67.27%.

For the molecule `CCCCCCCCCCCCCCOS(=O)(=O)O` [ONC0003317, sodium tetradecyl sulfate], the “% viability” value stood at 84.61%. `CC(=O)N[C@@H](CS)C(=O)O` [ONC0000337, acetylcysteine]: the “% viability” value came to 67.99%.

Consider `CCOc1cc(C(C)(C)C)ccc1C1=NC(C)(c2ccc(Cl)cc2)C(C)(c2ccc(Cl)cc2)N1C(=O)N1CCN(CCCS(C)(=O)=O)CC1` (stereo not drawn) [ONC0004446, rg7112 ro5045337], for which the “% viability” value is given as 112.9%. `CCOC(=O)Nc1c[n+](N2CCOCC2)no1` [ONC0000636, molsidomine]: the “% viability” value is 75.33%.

Take `CNC[C@H](O)c1cccc(O)c1` [ONC0000459, lphenylephrine hydrochloride]: the “% viability” value is listed as 72.58%. The result for `COc1cc2c(NC3CCN(C)CC3)nc(N3CCCN(C)CC3)nc2cc1OCCOCCN(C)C` [ONC0002054, unc0321] reads 65.32%; that for `Cc1ccc(Cl)c(OCC(O)CNC(C)C)c1` (stereo not drawn) [ONC0003711, 12chloro5methylphenoxy3isopropylamino2propanol], 103%; that for `[H]/N=C(\N/C(=N/[H])NCCCCCCNC(=N)NC(=N)Nc1ccc(Cl)cc1)Nc1ccc(Cl)cc1` [ONC0000326, chlorhexidine dihydrochloride], 77.24%. In the case of `CN1C(=O)C(Cc2c[nH]c3ccccc23)NC1=S` (stereo not drawn) [ONC0003684, necrostatin1] it was 40.84%; in that of `O=C(O)c1ccccc1` [ONC0003100, benzoic acid], 90.48%.

Take `CC(=O)NC1[C@@H](O)OC(CO)[C@@H](O)[C@H]1O` (stereo partly drawn) [ONC0002960, nacetylmannosamine]: the “% viability” value came to 104.5%. For the molecule `N[C@H](CSC(c1ccccc1)(c1ccccc1)c1ccccc1)C(=O)O` [ONC0001742, strityllcysteine], the “% viability” value stood at 48.39%. For the molecule `CC(C)CC1NC(=O)C(C(C)C)NC(=O)C2CCCN2C(=O)C(CC(=O)O)NC(=O)C(Cc2c[nH]c3ccccc23)NC1=O` (stereo not drawn) [ONC0004583, bq123] (cyclo(DPVLW); configuration not given here), the “% viability” value is 106.9%. In the case of `CC(=O)O[C@@H]1CC[C@@]2(C)C(CC[C@]3(C)C2C(=O)C=C2[C@@H]4[C@@H](C)[C@H](C)CC[C@]4(C)CC[C@]23C)[C@@]1(C)C(=O)O` (stereo partly drawn) [ONC0003387, acetyl11ketobetaboswellicacid] it was 70.79%.
